This is part of a sample that, as a whole, favours compounds with a hit. Of some 79,000 tested, about 15% had one in any assay. Calls of active or inactive are those of the source. No stated cut-off is given here; in the data, active means growth inhibition above about 70%; inactive means the rest.
Columns and labels:
[1] = NCI Yeast Anticancer Drug Screen. Data for the rad50 strain (AID 155);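 further: 0% = growth of vehicle-only cultures of the same strain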; conditions: S. cerevisiae rad50 strain growth inhibition; at 50.0 µM; active compounds read high
Method in brief: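 Relative growth inhibition (compound vs vehicle) was measured in yeast with a defined repair-gene alteration.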

[2] = NCI Yeast Anticancer Drug Screen. Data for the mec2-1 strain (AID 157); conditions: S. cerevisiae mec2-1 strain, at 50.0 µM, active compounds read high
Method in brief: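 Test agents were screened against the mec2-1 yeast strain, with defined DNA repair or cell cycle alteration. Growth was scored as inhibition against vehicle-only controls.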

[3] = NCI Yeast Anticancer Drug Screen. Data for the sgs1 mgt1 strain (AID 161);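 further: 0% = growth of cultures given vehicle only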; conditions: S. cerevisiae sgs1 mgt1 strain, at 50.0 µM, active compounds read high
Method in brief: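 Inhibition of yeast growth, normalised to vehicle-treated controls, is reported for a strain bearing genetic alterations in DNA damage repair.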

[4] = NCI Yeast Anticancer Drug Screen. Data for the cln2 rad14 strain (AID 165);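 further: 0% = growth equal to vehicle treated cultures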; conditions: S. cerevisiae cln2 rad14 strain, at 50.0 µM, active compounds read high
Method in brief: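 Growth of compound-exposed yeast (cln2 rad14 genotype) measured and expressed as inhibition relative to vehicle.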

[5] = NCI Yeast Anticancer Drug Screen. Data for the bub3 strain (AID 167); conditions: S. cerevisiae bub3 mutant strain, at 50.0 µM, active compounds read high
Method in brief: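 Screening used yeast with an engineered genetic alteration affecting cell cycle control. Compound-exposed cultures were compared with vehicle cultures, and reduced growth was taken as inhibition.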

[6] = NCI Yeast Anticancer Drug Screen. Data for the mlh1 rad18 strain (AID 175); conditions: S. cerevisiae mlh1 rad18 strain growth inhibition; at 50.0 µM; active compounds read high
Method in brief: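 In this whole-cell yeast screen, a strain with altered DNA damage repair is challenged with compound, and its growth is measured against matched vehicle-treated controls.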

Measured: growth inhibition

O=C(Nc1nncs1)c1cccs1
inactive: [1] -13.8% | [2] -6.45% | [3] -5.6% | [4] 3.35% | [5] -11.2% | [6] -27.5%

O=C(O)C1C2CC(C(Br)C2Br)C1C(=O)O (configuration not stated)
inactive: [1] -6.55% | [2] 0.75% | [3] -21.7% | [4] 9.9% | [5] -5.85% | [6] -12.2%

C/C(=N\NS(=O)(=O)c1ccc(C)cc1)c1ccc[n+]([O-])n1
inactive: [1] 4.9% | [2] -2.4% | [3] 5.8% | [4] 7.4% | [5] 6.2% | [6] -0.55%

COC(=O)C1(Cc2ccccc2)Cc2cc3c(cc2C1=O)CCC3 (configuration not stated)
inactive: [1] 20.9% | [2] 3.75% | [3] 8.5% | [4] 2.2% | [5] 34.8% | [6] -7.65%

COC(=O)C(C(=O)OC)C(c1cccc([N+](=O)[O-])c1)C(N)c1ccccc1 (configuration not stated)
inactive: [1] 15.3% | [2] -8.95% | [3] -0.5% | [4] 28.2% | [5] 32.1% | [6] 56.4%

O=C1NC(=S)S/C1=C/c1cn(-c2ccccc2)nn1
inactive: [1] 17.4% | [2] 3.15% | [3] -5.05% | [4] -18.2% | [5] 1.75% | [6] 10.6%

COc1ccc2c(c1)CCCN2S(=O)(=O)c1ccccc1[N+](=O)[O-]
inactive: [1] -25.7% | [2] -3.9% | [3] -17.9% | [4] -7.65% | [5] 39.2% | [6] 1.85%

O=C(NCCCl)Nc1[nH]c(=O)ncc1I
inactive: [1] -6.55% | [2] -6.7% | [3] 1.1% | [4] -10.3% | [5] -8.75% | [6] -7.95%

Nc1cnc2ccccc2c1
inactive: [1] 10.2% | [2] 1.25% | [3] -8.45% | [4] -46.5% | [5] 11.8% | [6] -4.1%

O=S(=O)(NC1c2ccccc2Oc2ccccc21)c1ccc2ccccc2c1
inactive: [1] 28.4% | [2] 11.1% | [3] 16.6% | [4] 19.1% | [5] 9.65% | [6] 39.7%

Cc1nn(C(=O)c2ccc(Cl)cc2)c2c1C(c1ccccc1)SC(N)=N2 (configuration not stated)
inactive: [1] -18.6% | [2] -38% | [3] -5.15% | [4] 6.2% | [5] 18.4% | [6] -3.5%

CN(N=O)C(=O)NCc1ccc(Cl)cc1
inactive: [1] -0.1% | [2] 15.8% | [3] 17.6% | [4] 12.4% | [5] 8.05% | [6] 1.15%

CN(c1c(Cl)cccc1Cl)S(=O)(=O)c1ccccc1[N+](=O)[O-]
inactive: [1] -38.5% | [2] -49.5% | [3] -15.5% | [4] 20% | [5] -1.1% | [6] -4.5%

O=C(O)c1ccc2ccccc2c1C(=O)O
inactive: [1] 6.4% | [2] -1.6% | [3] 0.25% | [4] -6.55% | [5] -2.2% | [6] -1.7%

Cc1cc(C)n2ncc(Br)c2n1
inactive: [1] 26.2% | [2] 13.1% | [3] 14.2% | [4] -35% | [5] 12.9% | [6] 8.15%

CC(=Nc1cc(Cl)cc(Cl)c1)c1ccncc1
inactive: [1] -25.1% | [2] -21.2% | [3] -31.4% | [4] -5.05% | [5] 16.4% | [6] -49.8%

C1CCCNCCNCCNCC1
inactive: [1] -4.4% | [2] -17.1% | [3] -18.9% | [4] 16.1% | [5] -20.8% | [6] 19.1%

Nc1cc(N)nc(S(=O)(=O)O)n1
inactive: [1] -5.75% | [2] -12.9% | [3] -4.7% | [4] -25.9% | [5] 3.6% | [6] -12.9%

COc1cc(C2C(C(=O)O)=C(COC(C)=O)Oc3cc4c(cc32)OCO4)cc(OC)c1OC (configuration not stated)
inactive: [1] -9.9% | [2] -15.4% | [3] -25.4% | [4] -19.2% | [5] -4.1% | [6] -8.6%

COc1ccc(NC(C)=O)cc1C1CCC(=O)N1 (configuration not stated)
inactive: [1] 12.2% | [2] 7.25% | [3] -1.65% | [4] 10.1% | [5] -19% | [6] -23.6%

CC(=O)NNc1nc(C)c(C(=O)/C=C/C=C/c2ccccc2)s1
inactive: [1] -3.8% | [2] 39% | [3] 10.7% | [4] 10.3% | [5] 13.1% | [6] -21.8%

C=C1C(=O)O[C@H]2[C@H]1CC(=O)/C(C)=C/CC[C@@]1(C)O[C@@H]21
inactive: [1] 32.7% | [2] 21.4% | [3] 32.8% | [4] 21.4% | [5] 25.6% | [6] 7%

NC(=S)N/N=C/c1ccc(Cl)cc1Cl
inactive: [1] 65.7% | [2] 42.5% | [3] 35.9% | [4] 28.3% | [5] 45.2% | [6] 38.7%

Cc1cccc(NC(=S)N(CCC#N)C2CCCCC2)c1
inactive: [1] 1.6% | [2] -2.85% | [3] 14.8% | [4] 7% | [5] 18.6% | [6] 9.85%

N#C/C(=N\NC(=O)c1ccccc1)c1ccccc1
inactive: [1] 5.65% | [2] 4.9% | [3] -3.7% | [4] -32.5% | [5] -8.3% | [6] 3.5%

CC1(C)C(N2CCOCC2)CS1(=O)=O (configuration not stated)
inactive: [1] 1.75% | [2] -5.2% | [3] -1.5% | [4] -24.2% | [5] -15.7% | [6] 3.25%

CCCCCCCCCCCCCCCCCC1=Nc2cc(C)c(C)cc2NC(=O)C1
inactive: [1] -21.7% | [2] -31.6% | [3] -30.1% | [4] 7.35% | [5] -12.8% | [6] -8.1%

Brc1cccc(N=NN2CCCC2)c1
inactive: [1] 14.7% | [2] 25.4% | [3] 28.9% | [4] 9.6% | [5] 7.7% | [6] 47.1%

O=P(O)(O)c1ccc(Oc2ccccc2)cc1
inactive: [1] -8.6% | [2] 1.35% | [3] -4.1% | [4] -22.2% | [5] 5.45% | [6] -2.85%

OC[C@@H](O)[C@H]1NC[C@@H](O)[C@H]1O
inactive: [1] -45.1% | [2] -57.1% | [3] -50.1% | [4] 7.7% | [5] -26.1% | [6] -17.9%

CCCCCCC1(C=O)C(=O)NC(=O)N1C (configuration not stated)
inactive: [1] 10.3% | [2] 9.65% | [3] 6.45% | [4] 13.3% | [5] 4.1% | [6] -0.35%

CSc1nsc(SC)c1C(N)=O
inactive: [1] -0.25% | [2] -17.6% | [3] 15.3% | [4] 12.5% | [5] 16.2% | [6] -0.85%

CC1SC2(C(=O)Nc3ccccc32)N(c2ccc(O)cc2)C1=O (configuration not stated)
inactive: [1] 6.25% | [2] -2.75% | [3] 9.45% | [4] 2% | [5] 7.9% | [6] 14.8%

NC(=O)c1ccccc1NC(=O)CCCOc1ccccc1
inactive: [1] -11.5% | [2] 8.35% | [3] 16.8% | [4] -5.8% | [5] -14.3% | [6] 9.2%

N=c1nnc2ccc(Cl)cc2n1O
inactive: [1] 64.5% | [2] 4.7% | [3] 15.6% | [4] 9.65% | [5] -1.85% | [6] -5.25%

COc1cccc(CN(CC(=O)O)S(=O)(=O)c2ccc(C)cc2)c1
inactive: [1] -6.2% | [2] 11.3% | [3] -1% | [4] -46.6% | [5] -23.6% | [6] 6.85%

O=C1c2cccc3c(Br)ccc(c23)C(=O)N1C1CCCCCCCCCCC1
active: [1] 99.2% | [2] 99.5% | [3] 99.5% | [4] 98.5% | [5] 99.2% | [6] 99.5%

From PubChem BioAssay (NCI)
